# Bioassay records: PubChem BioAssay, National Center for Advancing Translational Sciences (NCATS)
# Pf growth 48h: inhibits P. falciparum growth in the first generation, 48 h | P. falciparum luciferase growth in erythrocytes, 48 h | Potency, µM (top dose mostly 28.7 µM), for the others: at the highest dose activity change, negative = inhibition, most hits filed as inhibitors | 310,000 tested, 5.9% active | AID 504832; note: potency is the fitted concentration of half-maximal effect
#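 Here the parasites carry a stable luciferase gene and grow inside erythrocytes in Albumax-based RPMI medium with compound for one erythrocytic cycle. Activity is scored as loss of luminescent signal.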
# MARV entry inh: Marburg virus entry inhibition | Marburg virus pseudotyped entry inhibition, cell reporter | Potency, µM (series often up to 37.8 µM), without a hit: at the highest dose activity change, negative = inhibition, actives largely listed as inhibitors | 300,000 tested, 1.8% active; calls by dose curve; tested in HEK293 cells; note: potency is the fitted concentration of half-maximal effect
# HCV inh: inhibitors of hepatitis C virus infection; Huh7.5.1 HCVcc-Cre infection, luciferase reporter, 44 h; Potency, µM (doses to about 41.8 µM), inactives show at the top dose activity change, negative = inhibition, usual class: inhibitors; 340,000 tested, 3.4% active; note: potency is the fitted concentration of half-maximal effect
#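 Cells seeded at 1,000/well and cultured 4 h, then compounds added followed by HCVcc-Cre virus (~0.5 moi). After 44 h further culture, luciferase substrate was added, plates held 15 min at room temperature, and luminescence read for 15 sec.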
# LASV entry inh: inhibitors of Lassa virus binding or cell entry | Lassa virus pseudotype entry inhibition, cell reporter | Potency, µM (highest dose often 37.9 µM), without a hit: top-dose activity change, negative = inhibition, usual class: inhibitors | 300,000 tested, 1.2% active | AID 540256; calls by dose curve; tested in HEK293 cells; note: potency is the fitted concentration of half-maximal effect; nearly all actives have a fitted effect of over 50% in size
# Pf growth 96h: inhibits malaria parasite growth, 96 h | 320,000 tested, 6.9% active | Potency, µM (series often up to 28.7 µM), without a hit: top-dose activity change, negative = inhibition, usual class: inhibitors | P. falciparum luciferase reporter growth, 96 h; note: potency is the fitted concentration of half-maximal effect
#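 Two-generation exposure (96 h) targets delayed-death phenotype. Reporter parasites carrying integrated firefly luciferase, in red cells at 2% hematocrit and 0.05% parasitemia final, kept at 37 C, 5% CO2; luminescence loss indicates inhibition.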
# HCMV antiviral: human cytomegalovirus inhibition | activity change, negative = inhibition, % at 57.5 µM | HFF cells, HCMV-luciferase reporter, 72 h; stronger effect = lower value | 410,000 tested, 4.5% active; in the data active = activity change below about -60%; inconclusive = no clear call, values can overlap the other calls; inactive = above about -39%
#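 Luciferase read-out from HCMV-luciferase-infected HFFs (MOI 1 PFU/cell) 72 h post infection at 37C; compounds added after 16 h cell attachment; activity normalized between buffer-only basal and Salinomycin (10uM) inhibitor controls.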
# * = called active by the depositor; ? = inconclusive; . = no result given; [ ] = dose if it differs, or a comment. Rows were chosen to be rich in hits. Some 14% of all compounds tested hit in one or more screens of this group. Unless noted, calls come from the whole dose curve; as a rule, active = well fitted inhibition curve with a large enough effect; inconclusive = small, poorly fitted or top-dose-only effect, or another doubt; inactive = no such curve, though single readings can be large or run the other way. % is set by controls: 0 for no effect and ±100 for the full control effect.
SMILES,Pf growth 48h,MARV entry inh,HCV inh,LASV entry inh,Pf growth 96h,HCMV antiviral
CCOP(=O)(OCC)c1cccc(O)c1,17%,16%[46.1 µM],20%,23%,-23%,-65*
Nc1c(C(=O)NCCN2CCOCC2)c2nc3ccccc3nc2n1Cc1ccco1,9.3µM*,1%,4%,-3%,?,-16
Cc1ccccc1C(=O)Nc1nc(-c2ccc(Br)cc2)ns1,.,-2%[46.1 µM],.,3%[46.1 µM],.,-95*
NNC(=O)c1sc2cc(C(F)(F)F)cnc2c1-c1cccnc1,?,8%[46.1 µM],4%,-16%,?,-11
CC(=O)OC[C@H]1O[C@@](COC(C)=O)(O[C@H]2O[C@H](COC(C)=O)[C@@H](OC(C)=O)[C@H](OC(C)=O)[C@H]2OC(C)=O)[C@@H](OC(C)=O)[C@@H]1OC(C)=O,-8%,.,.,.,-15%,.
CN(c1nc2c(c(=O)n(C)c(=O)n2C)n1CC(=O)c1ccccc1)C1CCCCC1,?,-2%,9%,-22%,10µM*,?
CCn1ccc2cc(S(=O)(=O)N3CCCN(C(=O)NCC(C)C)CC3)ccc21,.,.,.,-17%[46.1 µM],.,9
O=[N+]([O-])C(=C1SCCS1)C(=C(Cl)Cl)N1CCCCC1,-13%,?,-1%,1%[46.1 µM],27%,-25
Cn1c(SCc2nc3ccccc3c(=O)[nH]2)nc2ccccc21,11%,-4%[14.2 µM],-10%,?,-12%,-34
O=C(NNC(=O)C12CC3CC(CC(C3)C1)C2)c1csc(N2CCOCC2)n1,?,-2%,21%,-4%,13µM*,-14
Cc1ccc(-n2cccn2)c(CN2CCC(CO)(CCc3ccccc3)CC2)c1,?,8.9µM*,2%,-5%,?,-26
CC(=O)Oc1ccc(C(=O)Nc2cccc(C(=O)NC(C)(C)C)c2)cc1,-4%,16%[46.1 µM],13µM*,-11%,5.2µM*,-4
CCOc1cc(/C=C/c2cccc[n+]2C)ccc1OCC(=O)Nc1ccc(C)cc1,0.93µM*,-22%[46.1 µM],-27%,-25%[46.1 µM],5.2µM*,-95*
Cc1cc(=O)[nH]c(SCC(=O)Nc2ccc(F)cc2)c1C#N,10%,3%[46.1 µM],18%,?,33%,-9
COc1ccc2ccc3c(c2c1)N=C[C@]1(O3)N(C)c2ccccc2C1(C)C,?,?,-4%,-7%,6.6µM*,?
CCN(CC)S(=O)(=O)c1cc(-c2nnc(Nc3ccc(OC)c(C(N)=O)c3)c3ccccc23)ccc1C,.,.,.,?,.,-65*
C[C@H](CO)N1C[C@H](C)[C@@H](CN(C)Cc2ccc(Cl)c(Cl)c2)Oc2c(NS(=O)(=O)c3ccc(F)cc3)cccc2C1=O,.,.,?,.,.,-16
CCOn1c(=O)c(-c2ccc(C)cc2)[n+]([O-])c2ccccc21,8%[0.00184 µM],.,5%,.,35%,-60*
Cc1ccccc1NC(=S)NCCSc1ccc(Cl)cc1,-26%,?,?,?,51%,-64*
COc1ccc(F)cc1S(=O)(=O)N1CCc2ccccc2C1,.,.,.,.,.,7
Cc1ccc(C)c(OCCCCN2CCNCC2)c1C,?,.,-5%,.,-20%,37
COC(=O)C1(C)NC(c2ccc(Cl)cc2)C2C(=O)N(c3ccccc3)C(=O)C21 (stereo not given),-19%,.,3%,.,?,58
c1ccc(C(c2ccccn2)c2ccccn2)cc1,?,13%,0%,17%,?,-27
CN(C)CCOc1ccc2c(c1)C(=O)C(=Cc1ncc([N+](=O)[O-])n1C)C2,.,.,.,.,.,-98*
Cc1ccc(NC(=S)NCc2ccc(Cl)cc2)c(C)c1,10µM*,?,?,?,?,43
SMILES,Pf growth 48h,MARV entry inh,HCV inh,LASV entry inh,Pf growth 96h,HCMV antiviral
Cc1ccc(-n2ncc(C(=O)Nc3ccc4c(c3)OCO4)c2C2CCN(C(=O)OC(C)(C)C)CC2)c(C)c1,.,.,.,?,.,23
CCc1ccc2[nH]c(=O)c(C3C(C#N)=C(N)Oc4c3ccc3cccnc43)cc2c1 (stereo not given),?,?,11µM*,-17%,?,-4
Cc1ccc2cc(C3C(C#N)=C(N)Oc4c3ccc3cccnc43)c(=O)[nH]c2c1 (stereo not given),?,?,11µM*,?,2.6µM*,-103*
CCc1ccc(NC(=O)CSc2nc(C)cc(COC)c2C#N)cc1,.,-1%[46.1 µM],.,1%[46.1 µM],.,6
CC(C)Cn1c(SCc2nc3ccccc3c(=O)[nH]2)nc2ccccc2c1=O,7.4µM*,-8%,1%,2%,71%,-4
C(=C\c1ccccc1)/CN1CCN(C(CCc2ccccc2)c2nnnn2C2CCCCC2)CC1 (stereo not given),.,.,.,.,.,-40
NS(=O)(=O)c1ccc(NC(=O)CSc2nc3c(c(=O)[nH]2)CCCC3)cc1,6%,?,6%,.,-8%,-18
CNc1cccc2c1C(=O)c1ccccc1C2=O,83%,0%,13µM*,?,2.9µM*,-39
CCCn1c2ccccc2c2cnn(CC(=O)NCc3ccccc3Cl)c(=O)c21,.,.,.,18%[46.1 µM],.,-22
COc1ccc(S(=O)(=O)N2CCC(Cc3ccccc3)CC2)cc1NC(C)=O,34%,.,?,.,4.7µM*,44
CC(C)C(=O)Nc1ccc(N2CCCC2)cc1,.,13%,-8%,6%,4.1µM*,?
COc1ccc(CCNC(=O)C2CCC(CNS(=O)(=O)c3ccc(C)cc3)CC2)cc1OC (stereo not given),.,.,.,4%[46.1 µM],.,0
COc1cccc(N2CCN(c3ncnc4c3cnn4-c3ccc(C)cc3C)CC2)c1,.,-4%,3.5µM*,.,5.9µM*,-97*
Cc1ccc(S(=O)(=O)N2Cc3ccccc3CC2C(N)=O)cc1 (stereo not given),.,.,.,.,.,-4
CCCNC(=O)c1cccc(S(=O)(=O)N2CC3(C)CC2CC(C)(C)C3)c1 (stereo not given),?,-9%,-11%,-16%,13µM*,?
CN(Cc1ccc(Cl)cc1)C(=O)c1ccc(S(=O)(=O)NCc2ccco2)cc1,?,.,-27%,.,?,-37
Nc1[nH]c(C(=O)c2ccccc2)c(-c2ccc(Cl)cc2Cl)c1C(=O)c1ccc(Br)cc1,.,.,.,.,.,-28
COC(=O)C1=C(c2cccc(OCc3ccccc3)c2)C[C@@H]2CC[C@H]1N2C(=O)NCc1ccc2[nH]ccc2c1,13µM*,.,?,.,?,66
Cc1ccc(OCCNC(=O)[C@H]2O[C@@H](n3cnc4c(N)ncnc43)[C@H](O)[C@@H]2O)cc1C,.,.,.,.,.,4
COc1ccc(C2=Nn3c(nnc3-c3ccccc3Cl)SC2)cc1OC1CCOC1 (stereo not given),.,.,.,.,.,20
CCc1nnc(NC(=O)c2nc(Cl)ccc2Cl)s1,8%,.,6%,.,-21%,-7
